Reference: PubChem BioAssay (NCATS)
Results filed as inconclusive are left out. Where a call stands in place of a potency, no number is given. Calls of active or inactive are those of the source. Calls come from the whole dose curve; as a rule, active = well fitted inhibition curve with a large enough effect; inconclusive = small, poorly fitted or top-dose-only effect; inactive = no such curve, though single readings can be large or run the other way.

Experiments:
[1] = test system: Zika virus NS2B-NS3 protease (linked); assay: 384 well plate NINDS AMC confirmatory qHTS for Zika virus inhibitors (AID 1347163); settings: Recombinant NS2B-NS3 protease, Ac-VKTGKR-AMC fluorescence; note: nearly all actives have a fitted effect of over 50% in size
Method in brief: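 Linked protease 5/30/60 nM final; cpds up to 1 mM final, ~15 min preinc. Substrate Ac-VKTGKR-AMC 30 microM final. RT, dark, 25 min; FI ex 355/em 460; normalized to no-enzyme/no-inhibitor ctrls.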

[2] = target: N-terminal Xaa-Pro-Lys N-methyltransferase 1 (Homo sapiens) (UniProt Q9BV86); assay: qHTS Assay for Inhibitors of N-terminal methyltransferase 1 (NTMT1): LOPAC validation of the NTMT1 SAHH-coupled ThioGlo3 Assay (AID 1347143); settings: recombinant NTMT1, SAHH-coupled ThioGlo3 fluorescence; series mostly up to 114 µM;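 note: SAH from peptide methylation measured as thiol fluorescence via SAHH coupling and ThioGlo3; nearly all actives have a fitted effect of over 70% in size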
N-terminal Xaa-Pro-Lys N-methyltransferase 1 (Homo sapiens), sequence (Q9BV86 whole entry, looked up): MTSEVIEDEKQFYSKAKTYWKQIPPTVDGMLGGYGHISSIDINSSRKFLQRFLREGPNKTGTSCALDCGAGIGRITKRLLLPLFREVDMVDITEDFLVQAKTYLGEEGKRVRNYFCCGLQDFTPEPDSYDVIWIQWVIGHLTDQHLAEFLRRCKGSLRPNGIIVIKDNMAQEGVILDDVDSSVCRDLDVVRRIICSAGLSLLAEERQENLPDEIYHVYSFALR
Method in brief: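 Recombinant human NTMT1 (125nM) was pre-incubated 1 min at room temperature with compounds over a concentration range, then a mix of 100uM SAM, 10uM SAHH and 15uM ThioGlo3 (concentrations in added reagent) was added. ThioGlo3 fluorescence (ex 340/em 450nm) after 30 min was normalized to the initial reading.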

[3] = test system: Zika virus NS2B-NS3 protease (unlinked); assay: Optimization of GU AMC qHTS for Zika virus inhibitors: Unlinked NS2B-NS3 protease assay (AID 1347151); settings: recombinant ZIKV NS2B-NS3 protease, fluorogenic AMC substrate; series mostly up to 52.5 µM; note: nearly all actives have a fitted effect of over 80% in size
Method in brief: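 In this qHTS, compounds acted on 25 nM unlinked Zika NS2B–NS3 in pH 8.0 Tris/Tween buffer. Cleavage of an AMC peptide ran 15 min at room temperature, to about 20% conversion.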
Potency is the fitted concentration of half-maximal effect.

| Structure (SMILES) | Potency [1] | Potency [2] | Potency [3] |
| --- | --- | --- | --- |
| O=C(NOCC1CC1)c1cc(Br)c(F)c(F)c1Nc1ccc(I)cc1Cl | 44.7 µM (active) | – | – |
| O=C(c1cc(O)c(O)c([N+](=O)[O-])c1)c1ccccc1F | 112 µM (active) | – | – |
| C#C[C@]1(O)CC[C@H]2[C@@H]3CCC4=Cc5oncc5CC4(C)[C@H]3CCC21C (stereo partly specified) | – | inactive | inactive |
| Nc1nc2ccc(Cl)cc2n2c(-c3ccccc3)nnc12 | – | inactive | inactive |
| N#C/C(=C\c1ccc(-c2cc(Cl)ccc2Cl)o1)C(=O)Nc1cccc2ncccc12 | – | 56.2 µM (active) | 26.7 µM (active) |
| C=C[C@H]1CN2CC[C@@H]1C[C@@H]2[C@@H](O)c1ccnc2ccc(OC)cc12 | – | 56.2 µM (active) | 26.7 µM (active) |
| CCCC(CCC)C(=O)OC1CC2CCC(C1)[N+]2(C)C (stereo unspecified) | – | inactive | inactive |
| O=C1NC(O)=NC1(c1ccccc1)c1ccccc1 | – | inactive | inactive |
| CC[C@H]1OC(=O)[C@H](C)[C@@H](O[C@H]2C[C@@](C)(OC)[C@@H](O)[C@H](C)O2)[C@H](C)[C@@H](O[C@@H]2O[C@H](C)C[C@H](NC)[C@H]2O)[C@](C)(O)C[C@@H](C)CN(C)[C@H](C)[C@@H](O)[C@]1(C)O | – | inactive | inactive |
| NCCSSCCN | – | inactive | inactive |
| COc1cc(C(O)CO)ccc1OS(=O)(=O)O (stereo unspecified) | – | inactive | inactive |
| CCOC(=O)C1=C(C)NC(C)=C(C(=O)OCC)C1c1c(F)c(F)c(F)c(F)c1F | – | 79.4 µM (active) | 23.8 µM (active) |
| c1cnc2c(c1)ccc1cccnc12 | – | inactive | inactive |
| NC[C@H]1O[C@@H](n2cnc3c(N)ncnc32)[C@H](O)[C@@H]1O | – | inactive | inactive |
| NCCCCCCCCCCN | – | inactive | inactive |
| COC1=C(OC)C(=O)c2ccccc2C1=O | – | inactive | inactive |
| CC(C)(C)c1ccc(S(=O)(=O)/C=C/C#N)cc1 | – | 4.47 µM (active) | inactive |
| Oc1ccc(C2CNCc3sccc32)cc1O (stereo unspecified) | – | 35.5 µM (active) | inactive |
| CCNC(=O)[C@H]1O[C@@H](n2cnc3c(N)nc(NCCc4ccc(CCC(=O)O)cc4)nc32)[C@H](O)C1O (stereo partly specified) | – | inactive | inactive |
| Brc1cc2c(cc1[C@H]1Nc3ccccc3[C@H]3C=CC[C@H]31)OCO2 | – | inactive | inactive |

| Structure (SMILES) | Potency [1] | Potency [2] | Potency [3] |
| --- | --- | --- | --- |
| CO[C@H]1O[C@@H]2O[C@]3(C)CC[C@@H]4[C@@H](C)CC[C@H]([C@H]1C)[C@]24OO3 | – | inactive | inactive |
| Cc1cc(NC2CCCCC2)nc(-n2nc(C)cc2C)n1 | – | inactive | inactive |
| O=C(O)CCCC[C@@H]1CCSS1 | – | inactive | inactive |
| CN[C@H](CC(C)C)C(=O)N[C@H]1C(=O)N[C@@H](CC(N)=O)C(=O)N[C@H]2C(=O)N[C@H]3C(=O)N[C@H](C(=O)N[C@H](C(=O)O)c4cc(O)cc(O)c4-c4cc3ccc4O)[C@H](O)c3ccc(c(Cl)c3)Oc3cc2cc(c3O[C@@H]2O[C@H](CO)[C@@H](O)[C@H](O)[C@H]2O[C@H]2C[C@](C)(N)[C@H](O)[C@H](C)O2)Oc2ccc(cc2Cl)[C@H]1O | – | inactive | inactive |
| Cn1ncc(S(=O)(=O)Cc2ccccc2)c(Br)c1=O | – | 44.7 µM (active) | inactive |
| CC(C)Cc1ccc([C@H](C)C(=O)O)cc1 | – | inactive | inactive |
| O=C(CCCCCN1CCN(c2ccccc2-c2ccccc2)CC1)NC1CCCc2ccccc21 (stereo unspecified) | – | 79.4 µM (active) | 23.8 µM (active) |
| Cc1cn([C@H]2CC(N=[N+]=[N-])[C@@H](CO)O2)c(=O)[nH]c1=O (stereo partly specified) | – | inactive | inactive |
| O=C(O)CC1CCCc2ccccc2C1O (stereo unspecified) | – | inactive | inactive |
| c1ccc(-c2ccccn2)nc1 | – | inactive | inactive |
| CC(=O)N[C@H](C(=O)O)C(C)(C)SN=O | – | inactive | inactive |
| CN=c1nc(-c2ccccc2)n(-c2ccccc2)s1 | – | 0.316 µM (active) | inactive |
| O=C1NCc2c1c1c3ccccc3[nH]c1c1[nH]c3ccccc3c21 | – | 79.4 µM (active) | 23.8 µM (active) |
| CC(=O)SCC[N+](C)(C)C | – | inactive | inactive |
| NCCCS(=O)(=O)O | – | inactive | inactive |
| O=C(CCc1ccncc1)NNC(=O)N1Cc2ccccc2Oc2ccc(Cl)cc21 | – | inactive | inactive |
| NCCCCC(=O)O | – | inactive | inactive |
| CC(=O)/C=C1\C(=O)N(C)c2ccccc21 | – | 28.2 µM (active) | inactive |
| CN1C2CCC1CC(OC(=O)C(O)c1ccccc1)C2 (stereo unspecified) | – | inactive | inactive |
